GRIN3A LBD mod = modulators (binders) of human NR3A ligand-binding domain. AID 1259313. 340,000 tested, 2.5% active. Tm shift relative to glycine control, % at 25 µM. NR3A LBD differential scanning fluorimetry, Tm shift; 0% = protein alone, 100% = glycine-bound protein;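 active = melting temperature shift of at least 10% of the positive control shift, at one fixed dose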
UBC13 polyUb = inhibitors of human UBC13 polyubiquitin chain formation; P61088; inhibition, % at 20 µM; 330,000 tested, 0.47% active; TR-FRET; in the data active = inhibition above about 45%, passing the limit was not always enough
HGIII-sPLA2 inh = Inhibits HGIII-sPLA2 liposome hydrolysis, primary screen. QFRET BODIPY PC-A2 liposome hydrolysis, fluorescence. inhibition, % at 12.2 µM. 370,000 tested, 0.56% active. AID 743126;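 active = inhibition above mean plus 3 SD of compounds lying within the high and low control bounds, cut at about 19% in these data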
Target sequence (Q9NZ20 whole entry, looked up): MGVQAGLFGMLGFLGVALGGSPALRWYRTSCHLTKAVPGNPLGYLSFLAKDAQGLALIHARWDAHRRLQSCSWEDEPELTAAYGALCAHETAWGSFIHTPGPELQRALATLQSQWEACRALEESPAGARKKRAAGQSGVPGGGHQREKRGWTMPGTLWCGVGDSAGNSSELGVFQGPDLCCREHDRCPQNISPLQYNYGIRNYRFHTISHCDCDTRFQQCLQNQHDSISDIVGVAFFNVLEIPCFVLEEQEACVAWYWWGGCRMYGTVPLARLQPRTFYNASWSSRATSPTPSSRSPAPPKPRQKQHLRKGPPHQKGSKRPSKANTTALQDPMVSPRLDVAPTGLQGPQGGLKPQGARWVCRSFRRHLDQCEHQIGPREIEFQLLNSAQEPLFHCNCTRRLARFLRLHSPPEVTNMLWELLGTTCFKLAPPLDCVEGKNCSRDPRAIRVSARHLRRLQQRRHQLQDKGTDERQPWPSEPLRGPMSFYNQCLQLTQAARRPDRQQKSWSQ
SUMO HTRF inh = blocks human SUMOylation mediated by UBC9. P63279. HTRF SUMOylation assay, SAE1/SAE2 + UBC9, in vitro. inhibition, % at 35 µM. 290,000 tested, 0.36% active. AID 2006; in the data active = inhibition above about 50%, passing the limit was not always enough
Target sequence (P63279 whole entry, looked up): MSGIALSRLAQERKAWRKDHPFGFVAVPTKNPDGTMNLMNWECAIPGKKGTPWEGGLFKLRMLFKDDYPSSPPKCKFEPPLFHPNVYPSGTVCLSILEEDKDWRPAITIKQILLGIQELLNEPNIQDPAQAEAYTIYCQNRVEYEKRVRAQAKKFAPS
A number is an active result. Compounds with a hit are over-represented: about 3.3% of the library has one in this group of screens.

O=C1CC(C(=O)Nc2ccc(Cl)cc2)n2ncnc2N1 (configuration not stated) was read as GRIN3A LBD mod inactive, UBC13 polyUb inactive, HGIII-sPLA2 inh inactive and SUMO HTRF inh inactive.
For Oc1ccc(Br)cc1-c1cc(-c2ccccc2)n[nH]1 the results were GRIN3A LBD mod 29, UBC13 polyUb inactive, HGIII-sPLA2 inh inactive and SUMO HTRF inh inactive.
Screening COCCCN1C(=O)[C@H](CC(=O)NCc2cccc(C(F)(F)F)c2)[C@]2(C(=O)OC)CCCCC=C12 returned HGIII-sPLA2 inh inactive.
`N#CCC[C@H]1CC[C@]2(CCCN(Cc3ccccc3)C2)O1` gave HGIII-sPLA2 inh inactive.
For COc1cccc(-c2cc(C(=O)Nc3c(C)nn(Cc4ccccc4C)c3C)no2)c1 the results were GRIN3A LBD mod 11, UBC13 polyUb inactive, HGIII-sPLA2 inh inactive and SUMO HTRF inh inactive.
CCCC(=O)Nc1cccc(-c2cn3cccnc3n2)c1 was read as GRIN3A LBD mod inactive, UBC13 polyUb inactive, HGIII-sPLA2 inh inactive and SUMO HTRF inh inactive.
COc1cc(C2c3c(-c4cc(C)cc(C)c4O)n[nH]c3C(=O)N2CCCO)cc(OC)c1OC (configuration not stated) was read as GRIN3A LBD mod 345, UBC13 polyUb inactive, HGIII-sPLA2 inh inactive and SUMO HTRF inh inactive.
For COc1ccc(C(=O)CSc2nnc(-c3ccc(C(C)(C)C)cc3)n2C)cc1 the results were HGIII-sPLA2 inh inactive.
CCc1ccc(NC(=O)C2CC(=O)Nc3ncnn32)cc1 (configuration not stated) was read as GRIN3A LBD mod 21, UBC13 polyUb inactive, HGIII-sPLA2 inh inactive and SUMO HTRF inh inactive.
For COn1c(-c2ccccc2)nc2c1CCc1c-2no[n+]1[O-] the results were GRIN3A LBD mod 12.8, UBC13 polyUb inactive, HGIII-sPLA2 inh inactive and SUMO HTRF inh inactive.
For O=C1OCCN1C(=O)[C@H]1[C@H](c2ccc(Cl)cc2)C(c2ccc(F)cc2)=NN1c1ccc(Br)cc1 the results were GRIN3A LBD mod 18 and HGIII-sPLA2 inh inactive.
Screening O=C(NC(Cc1c[nH]c2ccccc12)C(=O)O)/C(=C/c1ccc(F)cc1)NC(=O)c1ccccc1 (configuration not stated) returned GRIN3A LBD mod inactive, UBC13 polyUb inactive, HGIII-sPLA2 inh inactive and SUMO HTRF inh inactive.
For CC(=O)Nc1nnc(SCC(=O)c2ccc3c(c2)Cc2ccccc2-3)s1 the results were GRIN3A LBD mod 14.9, UBC13 polyUb inactive, HGIII-sPLA2 inh inactive and SUMO HTRF inh inactive.
Screening CN(C1=C(NC(=O)c2ccccc2)C(=O)c2ccccc2C1=O)C1CCS(=O)(=O)C1 (configuration not stated) returned UBC13 polyUb inactive, HGIII-sPLA2 inh inactive and SUMO HTRF inh inactive.
CCOC(=O)CNC(=O)N(C)[C@H]1C[C@H]2c3[nH]c4c(-c5cccc(C)c5)cccc4c3CCN2C(=O)[C@H]1[C@H](C)O was read as HGIII-sPLA2 inh inactive.
Screening CCCCOCCCNC(=O)C[C@@H]1C(=O)N(Cc2ccc(OC)cc2)C2=CCN(C(=O)OC(C)(C)C)C[C@]21C(=O)OCC returned HGIII-sPLA2 inh inactive.
`O=C(c1cc(-c2ccccc2)nc2ccccc12)N1CCOCC1` gave GRIN3A LBD mod inactive, UBC13 polyUb inactive, HGIII-sPLA2 inh inactive and SUMO HTRF inh inactive.
`Cc1ccc(-n2c(SCC(=O)Nc3ccc4cn[nH]c4c3)nnc2-c2ccccc2)cc1` gave HGIII-sPLA2 inh inactive.
CC1CCN(CCOc2cccc(Br)c2)CC1 was read as GRIN3A LBD mod 11, UBC13 polyUb inactive, HGIII-sPLA2 inh inactive and SUMO HTRF inh inactive.
`CN(CC(=O)N1CCc2ccccc21)S(=O)(=O)c1ccc(Br)s1` gave GRIN3A LBD mod 15, UBC13 polyUb inactive, HGIII-sPLA2 inh inactive and SUMO HTRF inh inactive.
Screening COc1ccc(S(=O)(=O)N(C)CC(=O)NCCC2=CCCCC2)cc1OC returned GRIN3A LBD mod 13, UBC13 polyUb inactive, HGIII-sPLA2 inh inactive and SUMO HTRF inh inactive.
For COc1ccc(OC)c(S(=O)(=O)N2CCCC(c3noc(-c4ccc(C)cc4)n3)C2)c1 (configuration not stated) the results were HGIII-sPLA2 inh inactive.
`CCN(C[C@H]1N[C@@](Cc2ccccc2)(C(=O)OC)[C@H]2C(=O)N(Cc3ccccc3)C(=O)[C@@H]12)C(=O)Nc1ccc(Cl)cc1` gave GRIN3A LBD mod 17.2, UBC13 polyUb inactive and HGIII-sPLA2 inh inactive.
For CCOC(=O)c1ccc(NC(=S)N2CCCC(C(=O)N3CCCC3)C2)cc1 (configuration not stated) the results were GRIN3A LBD mod 11.1, UBC13 polyUb inactive, HGIII-sPLA2 inh inactive and SUMO HTRF inh inactive.
Screening Cc1c(C(=O)NN)[nH]c2ccc([N+](=O)[O-])cc12 returned GRIN3A LBD mod inactive, UBC13 polyUb inactive, HGIII-sPLA2 inh inactive and SUMO HTRF inh inactive.
Cc1cccc(-c2nnc(SCC(=O)c3ccc(F)cc3)n2C)c1 was read as HGIII-sPLA2 inh inactive.
`CC1(C)Cc2c(sc(NC(=O)C(=O)N3CCN(CCO)CC3)c2C(N)=O)CO1` gave GRIN3A LBD mod inactive, UBC13 polyUb inactive, HGIII-sPLA2 inh inactive and SUMO HTRF inh inactive.
Screening COCCNC(=O)c1cc2c(s1)-c1ccc(Cl)cc1SC2 returned GRIN3A LBD mod inactive, UBC13 polyUb inactive, HGIII-sPLA2 inh inactive and SUMO HTRF inh inactive.
Cc1oc(C(C)(C)C)cc1-c1cc(NC(=O)c2ccc([N+](=O)[O-])cc2)n[nH]1 was read as GRIN3A LBD mod 15, UBC13 polyUb inactive, HGIII-sPLA2 inh inactive and SUMO HTRF inh inactive.
For C/C(CCc1ccc2c(c1)OCO2)=N\N=C(/N)SC1CC(=O)N(c2ccc(Cl)cc2)C1=O (configuration not stated) the results were GRIN3A LBD mod 16, UBC13 polyUb inactive, HGIII-sPLA2 inh inactive and SUMO HTRF inh inactive.
`CCOc1ccc(NC(=O)Nc2ccc3nsnc3c2)cc1` gave GRIN3A LBD mod 26, UBC13 polyUb inactive, HGIII-sPLA2 inh inactive and SUMO HTRF inh inactive.
`Nc1nc(-c2ccccc2)cn1/N=C/c1ccccc1` gave GRIN3A LBD mod inactive, UBC13 polyUb inactive, HGIII-sPLA2 inh inactive and SUMO HTRF inh inactive.
For Cc1ccc(CCNC(=O)C2CCC(CNc3c(N4CCCC4)c(=O)c3=O)CC2)cc1 (configuration not stated) the results were GRIN3A LBD mod 16.8, UBC13 polyUb inactive, HGIII-sPLA2 inh inactive and SUMO HTRF inh inactive.
Screening CC(C)CC(=NNC(=O)c1ccncc1)c1cc(Cl)ccc1O returned GRIN3A LBD mod inactive and HGIII-sPLA2 inh 21.
`C=CCN1C(=O)[C@@H](CC(=O)N2CCCC2)[C@]2(C(=O)OCC)CCCCC/C=C/12` gave HGIII-sPLA2 inh inactive.
COc1cc([N+](=O)[O-])ccc1NC(=O)Nc1nc2c(s1)CCCC2 was read as GRIN3A LBD mod 10.9, UBC13 polyUb inactive, HGIII-sPLA2 inh inactive and SUMO HTRF inh inactive.
For CC(C)c1ccc(-c2cc(C(=O)N3CCOCC3)c3cc(Br)ccc3n2)cc1 the results were GRIN3A LBD mod 19, UBC13 polyUb inactive, HGIII-sPLA2 inh inactive and SUMO HTRF inh inactive.
Screening COCCn1c(SCC(=O)Nc2cccc(OC)c2)nnc1-c1ccc(Cl)cc1 returned GRIN3A LBD mod inactive, UBC13 polyUb inactive, HGIII-sPLA2 inh inactive and SUMO HTRF inh inactive.
CC(OC(=O)C1=COCCO1)C(=O)NC1(C#N)CCCCC1 (configuration not stated) was read as GRIN3A LBD mod 11.2, UBC13 polyUb inactive and HGIII-sPLA2 inh inactive.
`NC(=S)N=Nc1c(O)[nH]c2c(Cl)cc(Cl)cc12` gave GRIN3A LBD mod inactive and HGIII-sPLA2 inh inactive.
O=C(CSc1nnnn1C1CCCCC1)Nc1ccc(F)cc1 was read as GRIN3A LBD mod 18, UBC13 polyUb inactive, HGIII-sPLA2 inh inactive and SUMO HTRF inh inactive.
Nc1cc2c(cc1[N+](=O)[O-])-c1ccccc1C2=NO was read as GRIN3A LBD mod 22.8 and HGIII-sPLA2 inh inactive.
For CC(=O)Nc1ccc(SC[C@H](CC(C)C)N2CCN(CC(C)C)CCC2=O)cc1 the results were GRIN3A LBD mod 12.9, UBC13 polyUb inactive, HGIII-sPLA2 inh inactive and SUMO HTRF inh inactive.

Source: PubChem (several laboratories)
